Compound activity from PubChem.
Most compounds without a hit are left out; they make up all but 19% or so of the library.
DT40 TDP1 CPT = qHTS for Inhibitors of human tyrosyl-DNA phosphodiesterase 1 (TDP1): qHTS in cells in presence of CPT; chicken DT40 Tdp1-/-;hTDP1 cells + 20 nM CPT, ATP luminescence, 48 h; Potency, µM (series often up to 46.2 µM), for inactives: at the highest dose activity change, negative = growth inhibition, hits mostly inhibitors; 420,000 compounds, 12% hits; AID 686979, 2013; further: nearly all actives have a fitted effect of over 55% in size
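Cell growth measured by CellTiter-Glo luminescence after a minimum 48 h, 37 C compound exposure with 20 nM CPT in Tdp1-knockout DT40 cells stably expressing hTDP1, seeded 400/well; qHTS titration format.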
HT1080NT lethal = qHTS for induction of synthetic lethality in tumor cells producing 2HG: qHTS for the HT-1080-NT fibrosarcoma cell line; Potency, µM (titrated, usually from 46.1 µM), inactives show at the highest dose activity, negative = less viability, actives largely listed as cytotoxic; HT-1080-NT fibrosarcoma viability, CellTiter-Glo ATP luminescence, 48 h; 360,000 compounds, 1.6% hits;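 further: NT is the 2HG producing partner of a matched IDH1 knockdown line; 0% = DMSO-treated cells and -100% = media-only wells without cells; nearly all actives have a fitted effect of over 55% in size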
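Toxicity toward the 2HG-producing NT line was scored as %Activity, normalised to DMSO and no-cell wells, from CellTiter-Glo luminescence after 48 hours' treatment.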
KB-3-1 tox = qHTS assay for MDR1-selective chemotherapeutics: Primary screen using the parental adenocarcinoma cell KB-3-1; KB-3-1 viability, CellTiter-Glo ATP luminescence, 72 h; Potency, µM (series often up to 46.1 µM), usual class: cytotoxic; 400,000 compounds, 1.4% hits; AID 1347075, 2019; further: nearly all actives have a fitted effect of over 60% in size
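Parental KB-3-1 adenocarcinoma cells in phenol-red-free DMEM with 10% FBS were pin-treated with compounds at several concentrations, incubated 72 h at 37 °C, and viability read by CellTiter-Glo luminescence; concentration-effect curves were fitted after normalization.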
KB-V1 cytotox = qHTS assay for MDR1-selective chemotherapeutics: Primary screen using the drug-selected MDR subline cells KB-V1; KB-V1 MDR cells viability, CellTiter-Glo, 72 h; Potency, µM (series often up to 46.1 µM), most hits filed as cytotoxic; 400,000 compounds, 3.4% hits; further: nearly all actives have a fitted effect of over 60% in size
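Cytotoxicity via CellTiter-Glo luminescence after 72 h compound exposure at 37 degrees C. Cells: drug-selected KB-V1 line, DMEM phenol-red free plus 10% FBS. Compounds tested at multiple concentrations; normalized data fitted to concentration-effect curves.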
DT40 TDP1 no CPT = qHTS for Inhibitors of human tyrosyl-DNA phosphodiesterase 1 (TDP1): qHTS in cells in absence of CPT. AID 686978, 2013. DT40 Tdp1-/- hTDP1 cells, no CPT, ATP luminescence, 48 h. 420,000 compounds, 15% hits. Potency, µM (doses to about 46.2 µM), for the others: top-dose activity change, negative = growth inhibition, actives largely listed as inhibitors; further: nearly all actives have a fitted effect of over 55% in size
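Readout: luminescence from CellTiter-Glo after 30 min in the dark at RT. Cells: DT40 Tdp1-/- with stable hTDP1, 400/well. Exposure: compounds alone, ≥48 hr, 37 °C.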
HT1080 IDH1KD tx = qHTS for induction of synthetic lethality in tumor cells producing 2HG: qHTS for the HT-1080-IDH1KD cell line; 360,000 compounds, 2% hits; HT-1080 IDH1 knockdown viability, ATP luminescence, 48 h; Potency, µM (highest dose often 46.1 µM), without a hit: at the highest dose activity, negative = toxicity, actives largely listed as cytotoxic;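 further: 0% = DMSO wells and -100% = cell-free medium wells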
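% activity derives from luminescence (CellTiter-Glo), normalised to DMSO and no-cell wells. HT-1080-IDH1KD cells, 750/well, had 48 h compound exposure at 37 °C.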
Starred values were filed as active, the others as inactive; i = inactive; ? = inconclusive; . = no result shown; + = active, no number; ! = not active in a repeat; [ ] = remark or other dose. The call rests on the fitted dose curve; in most records, active means well fitted curve in the direction sought with a large enough effect; inconclusive means small, poorly fitted or top-dose-only effect, or another doubt; inactive means no such curve, though single readings can be large; an effect the other way counts as inactive or inconclusive. Unless noted, on the % scale 0 is the no-effect control and ±100 the full control effect; potency means the concentration at half of the fitted maximal effect.

SMILES	DT40 TDP1 CPT	HT1080NT lethal	KB-3-1 tox	KB-V1 cytotox	DT40 TDP1 no CPT	HT1080 IDH1KD tx
COc1cc(OC)c2c(-c3cccc(-c4ccc(CO)cc4)c3)cc(=O)oc2c1	1.3µM*	?	?	2.59µM*	0.581µM*	0.517µM*
COc1cccc(-c2nc3c(c(SCC(=O)Nc4cc(C)ccc4C)n2)Cc2c(CO)cnc(C)c2O3)c1	-22.3%	.	.	.	-4.2%	.
OC[C@@H]1CN(Cc2ccccc2)C[C@H](n2cnc3c(N4CCOCC4)ncnc32)O1	-6.9%	0.0%	i	i	-6.4%	-0.3%
CN(C)NC(=S)Nc1ccc(Cl)cc1	-13.7%	?	i	i	-6.5%	?
Nc1c(C(=O)N/N=C/c2ccc([N+](=O)[O-])cc2)cnn1-c1ccccc1	-20.3%	28.0%	i	i	-19.2%	0.4%
Cn1cc(CCCC(=O)NCc2ccc(F)cc2)c2ccccc21	?	-17.1%	i	?	20.6µM*!	-9.5%
CCSc1ncc(Cl)c(C(=O)Nc2c(C(=O)Nc3ccc(Cl)cc3)oc3ccccc23)n1	6.6%	.	.	.	4.6%	.
CC1(C(=O)NS(=O)(=O)c2ccc(F)cc2F)CCN1C(=O)Cc1cccc2ccccc12 (centres undefined)	2.8%	6.9%	i	i	-0.9%	22.8%
Cc1ccc(C(=O)Nc2ccc3c(c2)OCO3)o1	14.6µM*	-6.0%	?	?	16.4µM*	-14.6%
c1ccc(C[C@H]2CNCCN2CC2CCCCC2)cc1	?	-4.5%	i	i	16.4µM*	-4.3%
O=c1cc(O)nc(-c2ccc(Cl)cc2)s1	-9.0%	19.5%	i	?	-15.6%	1.1%
Cc1csc2ncnc(N3CCN(C(=O)Nc4ccc(OC(F)(F)F)cc4)CC3)c12	10.3µM*	?	?	i	5.8µM*	-20.2%
COc1cccc(-n2c(=O)c3c(C)c(C)sc3n(CC(=O)NCCc3ccc(OC)c(OC)c3)c2=O)c1	-19.9%	.	i	i	-13.2%	.
COc1cc(OC)c2c(C)cc(=O)oc2c1	10.0%	0.0%	?	i	4.5%	-0.2%[9.24 µM]
COc1ccc(/C=N/NC(=S)Nc2ccccc2)cc1COc1ccc(Br)cc1	14.6µM*	-28.4%	i	i	?	?
O=c1c2ccccc2oc2cc(-c3ccc(CN4CCOCC4)cc3)ccc12	13µM*	-15.1%	i	?	16.4µM*	-20.5%
CCc1ccccc1NC(=O)CN(C)C(=O)CSc1nnc(Nc2cccc(C)c2)s1	-10.9%	6.4%	i	?	?	5.5%
Cc1ccccc1-c1nn(-c2ccccc2)cc1C(=O)NCC(c1ccco1)N1CCCC1 (centres undefined)	20.6µM*	-1.6%	i	i	18.4µM*	0.0%
COc1ccccc1-c1ccc(C(=O)N(C)CC2COCCO2)c(N2CCN(c3ccccc3F)CC2)n1 (centres undefined)	-7.7%	.	.	.	-9.5%	.
CCCCn1c(SCC(=O)Nc2nnc(CC)s2)nc2c1c(=O)n(C)c(=O)n2C	23.1µM*	?	i	20.6µM*	11.6µM*	2.82µM*
O=C(Nc1nc2c(F)cc(F)cc2s1)c1ccc([N+](=O)[O-])o1	14.6µM*	-16.0%	10.3µM*	i	10.3µM*	-1.9%
CC(=O)N1c2c(cc(Br)cc2S(=O)(=O)Nc2ccc(OC(F)(F)F)cc2)CC1C (centres undefined)	18.4µM*	.	i	i	14.6µM*	.
CN(C)CCNC(=O)C1CCN(Cc2cc3ccccc3n2Cc2ccccc2)CC1	20.6µM*	.	i	?	16.4µM*	.
COc1cc(CC2COC(=O)C2(O)Cc2ccc(O)c(OC)c2)ccc1O (centres undefined)	11.6µM*	-0.5%	i	i	9.2µM*	-19.5%
Cc1ccc(N2CCN(c3nc4ccc(C)cc4n4nnnc34)CC2)c(C)c1	-26.6%	.	.	.	?	.
SMILES	DT40 TDP1 CPT	HT1080NT lethal	KB-3-1 tox	KB-V1 cytotox	DT40 TDP1 no CPT	HT1080 IDH1KD tx
CCC1CC(/C(C)=N/NC(N)=O)OC1=O (centres undefined)	4.5%	6.6%	i	i	-0.3%	12.4%
O=C(CNC(=O)C1CCCCC1)OCC(=O)c1ccccc1	6.0%	.	?	?	-21.5%	.
COc1cc(NC(=O)C2CCCCC2)c(OC)cc1NC(=O)c1ccco1	-25.9%	-5.4%	i	i	?	1.8%
CCc1nc(Nc2ccc(OC)cc2OC)c2oc3ccccc3c2n1	7.31µM*	?	i	i	20.6µM*	14.6µM*
CC(C)(C)NC(=O)CN1C(=O)c2cccc3cccc1c23	4.6%	-1.1%	i	i	-27.8%	-0.7%
COc1ccc(CCNC(=O)c2cn3ccc(C)cc3n2)cc1OC	?	-5.4%	i	i	16.4µM*	0.6%
N#Cc1ccccc1CSc1nc(N)cc(N)n1	-5.5%	0.6%	i	?	-8.3%	1.1%
CCOC(=O)Cn1nnc2c(sc3nc4c(c(-c5ccccc5)c32)CCC4)c1=O	20.6µM*	-2.8%	i	i	16.4µM*	-1.0%
CCCNC(=O)CSc1nc2nc(C)c(Cc3ccccc3Cl)c(C)n2n1	?	.	i	i	?	.
CCc1ccc(CSc2nc(-c3ccccc3F)nc3c2Cc2c(CO)cnc(C)c2O3)cc1	?	.	i	i	-21.7%	.
N#Cc1ccc(N2CCc3ccccc3C2)c([N+](=O)[O-])c1	-13.3%	0.9%	?	?	23.1µM*	0.5%
CC1=CC(=O)C(C(C)C)=C/C1=N/OC(=O)c1cccc([N+](=O)[O-])c1	23.1µM*	10µM*	i	i	11.6µM*	-17.5%[9.24 µM]
